The text below walks through data of PubChem BioAssay (NCI).

What all share (experiment): NCI-60 one-dose screen, 48 h (100 = growth as untreated, 0 = no growth, -100 = all killed)
The subject of one experiment is HCT-15 colon. The following applies: 10 µM unless noted.
The next experiment deals with HT29 colon. The following applies: 10 µM unless noted.
Another experiment relates to SNB-75 CNS. The following applies: 10 µM unless noted.
The next experiment relates to SNB-19 CNS. The note with it: 10 µM unless noted.
The subject of another experiment is U251 CNS. The following applies: 10 µM unless noted.
In the next experiment the test system is PC-3 prostate. The following applies: 10 µM unless noted.
For another experiment, the system named is SK-MEL-5 melanoma. The following applies: 10 µM unless noted.
The next experiment relates to UACC-62 melanoma. The note with it: 10 µM unless noted.
The next experiment concerns LOX IMVI melanoma. The following applies: 10 µM unless noted.
The next experiment has as its system SK-MEL-28 melanoma. The note with it: 10 µM unless noted.
Another experiment concerns SK-MEL-2 melanoma. The note with it: 10 µM unless noted.
Another experiment concerns SN12C renal. The following applies: 10 µM unless noted.
A further experiment relates to UO-31 renal. The note with it: 10 µM unless noted.
Another experiment has as its system TK-10 renal. The note with it: 10 µM unless noted.
For another experiment, the system named is ACHN renal. The following applies: 10 µM unless noted.
The next experiment has as its system CAKI-1 renal. The note with it: 10 µM unless noted.
The next experiment concerns A498 renal. The following applies: 10 µM unless noted.
Another experiment deals with CCRF-CEM leukemia. The following applies: 10 µM.
A further experiment has as its system MOLT-4 leukemia. The note with it: 10 µM unless noted.
Another experiment has as its system EKVX NSCLC. The note with it: 10 µM.

Values joined by “and” are separate entries in the source; they are usually repeats but may differ in a detail not shown here. Identical values can stand only once. About 83,000 compounds went through this panel and 20% of them were active in at least one assay; those are over-represented in the sample as a whole.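 Step 1: grow cells in 96-well plates. Step 2: add test compound at a single concentration. Step 3: incubate 48 h. Step 4: record percent growth.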 A number with no mark means an inactive call. Active and inactive are the calls of the source. The calls were made as follows: active = growth percent below 10; inactive = the rest.

As to `C#CCOC(=O)Nc1ccccc1`, the growth was 99.6% with HCT-15 colon; 112% with HT29 colon; 91.2% with SNB-75 CNS; 111% in the experiment on SNB-19 CNS; 98.2% in the experiment on U251 CNS; 96.7% in the experiment on PC-3 prostate. Further, the growth is 103% with SK-MEL-5 melanoma; 104% in the experiment with UACC-62 melanoma; 99.2% in the experiment on LOX IMVI melanoma; 103% in the experiment with SK-MEL-28 melanoma; 109% with SK-MEL-2 melanoma; 101% in the experiment on SN12C renal. The growth in the experiment with UO-31 renal was 97.7%; in the experiment with TK-10 renal, 103%; in the experiment with ACHN renal, 114%; in the experiment on CAKI-1 renal, 98%; with A498 renal, 75.2%; in the experiment on CCRF-CEM leukemia, 112%. Also, in the experiment with MOLT-4 leukemia, the growth was 104%.
In the case of `O=C(Cc1ccccc1)c1ccc(O)c(Cl)c1`, the growth was 13.9% with HCT-15 colon; 30.2% in the experiment on HT29 colon; 72.7% in the experiment with SNB-75 CNS; 74.8% in the experiment on SNB-19 CNS; 73% in the experiment with U251 CNS; 53.2% in the experiment with PC-3 prostate. Also, the growth in the experiment with SK-MEL-5 melanoma is 27.5%; with UACC-62 melanoma, 26.8%; in the experiment with LOX IMVI melanoma it was 15.2%; with SK-MEL-28 melanoma, 49.4%; in the experiment with SK-MEL-2 melanoma, 64.9%; in the experiment on SN12C renal, 31.1%. Also, the growth in the experiment with TK-10 renal is 47.4%; with CAKI-1 renal, 42.1%; with CCRF-CEM leukemia it was -27.2% (active); in the experiment with MOLT-4 leukemia, 22.6%.
In the case of `COc1ccc(N/C=C/C2=[N+](C)c3ccccc3C2(C)C)c(OC)c1`, the growth was 99.3% in the experiment with HCT-15 colon; 87.4% in the experiment on HT29 colon; 89.5% in the experiment with SNB-75 CNS; 102% in the experiment with SNB-19 CNS; 91.2% in the experiment on U251 CNS; 87.6% in the experiment with PC-3 prostate. Also, the growth in the experiment on SK-MEL-5 melanoma is 90.9%; in the experiment with UACC-62 melanoma it was 92.9%; in the experiment on LOX IMVI melanoma, 96%; in the experiment on SK-MEL-28 melanoma it was 113%; in the experiment on SK-MEL-2 melanoma it was 114%; in the experiment on SN12C renal it was 96.6%. Also, the growth was 78.8% in the experiment with UO-31 renal; 106% with TK-10 renal; 104% in the experiment with ACHN renal; 81.9% in the experiment with CAKI-1 renal; 90.7% in the experiment on CCRF-CEM leukemia; 104% with MOLT-4 leukemia.
As to `Nc1ccc2c(O)cc(S(=O)(=O)O)cc2c1`, the growth was 104% and 105% in the experiment on HCT-15 colon; 102% and 106% in the experiment on HT29 colon; 99.7% with SNB-75 CNS; 91.6% and 104% in the experiment with SNB-19 CNS; 101% with U251 CNS; 85.5% in the experiment with PC-3 prostate. Besides, the growth with SK-MEL-5 melanoma was 96.6% and 104%; in the experiment with UACC-62 melanoma it was 93.7% and 103%; in the experiment with SK-MEL-28 melanoma it was 101% and 114%; in the experiment with SK-MEL-2 melanoma it was 108% and 92.1%; in the experiment on EKVX NSCLC, 102% and 110%; with SN12C renal, 95.4% and 86.9%. Also, the growth was 69.5% and 63.5% in the experiment on UO-31 renal; 94.4% and 143% with TK-10 renal; 95.8% and 92.8% in the experiment with ACHN renal; 87.1% with CAKI-1 renal; 102% and 100% in the experiment on A498 renal; 74.6% in the experiment on CCRF-CEM leukemia. Besides, the growth in the experiment on MOLT-4 leukemia is 87.3% and 92.5%.
For `CCc1cc(C)cc(O)c1`, the growth in the experiment on HCT-15 colon was 111%; with HT29 colon, 99.4%; in the experiment on SNB-75 CNS, 98%; in the experiment with SNB-19 CNS, 103%; in the experiment with U251 CNS, 96%; in the experiment with PC-3 prostate, 97.1%. The growth with SK-MEL-5 melanoma was 105%; in the experiment on UACC-62 melanoma it was 108%; in the experiment on LOX IMVI melanoma, 105%; with SK-MEL-28 melanoma, 111%; in the experiment with SN12C renal, 105%; in the experiment on UO-31 renal it was 77.3%. Further, the growth was 98.6% in the experiment with TK-10 renal; 117% in the experiment with ACHN renal; 108% in the experiment on CAKI-1 renal; 102% in the experiment on A498 renal; 98.4% in the experiment with CCRF-CEM leukemia; 98.1% in the experiment on MOLT-4 leukemia.
Regarding `NC(=O)NCCCC(N)C(=O)O` (stereo not drawn), the growth in the experiment with HCT-15 colon is 109%; in the experiment on HT29 colon it was 101%; with SNB-75 CNS, 104%; with SNB-19 CNS, 92.1%; in the experiment with U251 CNS, 96.2%; in the experiment with PC-3 prostate it was 95.5%. The growth in the experiment on SK-MEL-5 melanoma was 113%; in the experiment with UACC-62 melanoma, 102%; with LOX IMVI melanoma, 67.6%; with SK-MEL-28 melanoma, 99%; in the experiment on SK-MEL-2 melanoma, 95.4%; in the experiment on SN12C renal, 104%. The values for the growth in the experiment with TK-10 renal, in the experiment on CAKI-1 renal and with MOLT-4 leukemia were 99.3%, 84.6% and 88.7%, respectively.
Regarding `NN1CCOC(c2ccccc2)C1` (stereo not drawn), the growth with HCT-15 colon was 101%; with HT29 colon, 113%; with SNB-75 CNS, 109%; in the experiment with SNB-19 CNS it was 101%; in the experiment on U251 CNS, 102%; in the experiment with PC-3 prostate it was 94.3%. The growth with SK-MEL-5 melanoma was 103%; in the experiment on UACC-62 melanoma, 90.2%; with LOX IMVI melanoma, 94.6%; in the experiment with SK-MEL-28 melanoma, 112%; in the experiment on SK-MEL-2 melanoma it was 110%; in the experiment with SN12C renal, 102%. Also, the growth was 71.4% with UO-31 renal; 122% in the experiment on TK-10 renal; 99.1% in the experiment with ACHN renal; 109% in the experiment on CAKI-1 renal; 99.3% with CCRF-CEM leukemia; 76.1% with MOLT-4 leukemia.
